Consider five compounds from PubChem BioAssay.

Test [1] deals with Human papillomavirus type 1a protein E7 (residues 44-93). Nature of the test: small molecules binding HPV E7 44-93 – biochemical, small-molecule microarray, residues 44-93, 635 nm fluorescence, primary screen (AID 1108).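 Also: E7 fragment applied at 1 µg/mL in TBST for 1 h at 4 C; score combines spot fluorescence with its signal to noise ratio.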 The conditions noted are these: fluorescence 635 nm, higher = more signal.
Test [2] can be described thus: hepatitis C replication reporter changes, two-sided – Huh7 cells, luciferase reporter, HCV replication inhibitor project, primary screen (AID 1109).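 Also: huh7 hepatoma cells harbouring a luciferase neomycin HCV replicon reporter; luciferase luminescence as measure of HCV replicon replication; test concentration not given here.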 The conditions noted are these: Huh7 HCV replicon luciferase reporter, 48 h; higher = more signal. In general terms: A reporter such as luciferase makes a cellular process visible.
In test [3] the target is Left-right determination factor 2 (Homo sapiens) (UniProt O00292). Nature of the test: small molecules binding LEFTY2 protein – biochemical, small-molecule microarray, 635 nm fluorescence scan, primary screen (AID 1110). As to conditions: higher = more signal.
Left-right determination factor 2 (Homo sapiens), sequence (O00292 whole entry, looked up): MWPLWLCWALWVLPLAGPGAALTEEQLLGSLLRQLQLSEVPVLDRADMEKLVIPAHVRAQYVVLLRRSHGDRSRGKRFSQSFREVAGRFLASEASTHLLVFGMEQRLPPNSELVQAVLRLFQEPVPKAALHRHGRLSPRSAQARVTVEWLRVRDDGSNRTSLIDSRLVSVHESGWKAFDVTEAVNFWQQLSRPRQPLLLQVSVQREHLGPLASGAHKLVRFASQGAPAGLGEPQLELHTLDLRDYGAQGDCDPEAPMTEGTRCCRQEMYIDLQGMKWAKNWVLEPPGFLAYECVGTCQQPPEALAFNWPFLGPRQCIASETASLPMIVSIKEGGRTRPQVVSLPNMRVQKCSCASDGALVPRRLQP
The target of test [4] is Calmodulin-1 (Homo sapiens) (UniProt P0DP23). Nature of the test: small molecules binding calmodulin-1 with EGTA – biochemical, small-molecule microarray, Cy5-labelled CALM1, profiling panel (AID 1111).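 Also: labelled calmodulin applied in Tris saline Tween buffer holding calcium plus EGTA and DTT.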 As to conditions: Cy5-CALM1 binding fluorescence, higher = more signal.
Test [5] has the same target. Nature of the test: small molecules binding Ca-loaded calmodulin-1 – biochemical, small-molecule microarray, Cy5-labelled CALM1, plus calcium, artefact control for SMM control-protein annotation, profiling panel (AID 1112).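 Also: score merges spot fluorescence with signal to noise from triplicate slides.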 The conditions noted are these: Cy5-CALM1 binding fluorescence, higher = more signal.
A short description of test [6]: probe aWnt5a binding to arrayed compounds – biochemical, biotinylated probe, 635/667 nm fluorescence, primary screen (AID 1113).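 Also: score merges 667 nm fluorescence intensity with signal-to-noise per printed feature.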 The conditions noted are these: small-molecule microarray, higher = more signal.
A short description of test [7]: probe aShh binding to arrayed compounds – biochemical, biotinylated probe, 635/667 nm fluorescence, primary screen (AID 1114).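 Also: probe is biotin-labelled aShh protein from a stem cell growth factor screen; measures binding of labelled protein to compounds printed on the slide; score merges feature fluorescence at 667 nm with signal-to-noise.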 The conditions noted are these: small-molecule microarray, higher = more signal.
Test [8] in a line: probe aNog binding to arrayed compounds – biochemical, biotinylated probe, 635/667 nm fluorescence, primary screen (AID 1115).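 Also: probe is biotinylated aNog protein used at 0.15 µg/mL for 1 h at 4 C; z-score combines 667 nm fluorescence of each spot with its signal to noise.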 The conditions noted are these: small-molecule microarray, higher = more signal.
Test [9] deals with Torsin-1A-interacting protein 1 (Homo sapiens) (UniProt Q5JTV8). Nature of the test: compound microarray binding of lysate hLAP1 – cell lysate, small-molecule microarray, COS7 lysate, 635/667 nm fluorescence, primary screen (AID 1116). As to conditions: 635 nm fluorescence, higher = more signal.
Torsin-1A-interacting protein 1 (Homo sapiens), sequence (Q5JTV8 whole entry, looked up): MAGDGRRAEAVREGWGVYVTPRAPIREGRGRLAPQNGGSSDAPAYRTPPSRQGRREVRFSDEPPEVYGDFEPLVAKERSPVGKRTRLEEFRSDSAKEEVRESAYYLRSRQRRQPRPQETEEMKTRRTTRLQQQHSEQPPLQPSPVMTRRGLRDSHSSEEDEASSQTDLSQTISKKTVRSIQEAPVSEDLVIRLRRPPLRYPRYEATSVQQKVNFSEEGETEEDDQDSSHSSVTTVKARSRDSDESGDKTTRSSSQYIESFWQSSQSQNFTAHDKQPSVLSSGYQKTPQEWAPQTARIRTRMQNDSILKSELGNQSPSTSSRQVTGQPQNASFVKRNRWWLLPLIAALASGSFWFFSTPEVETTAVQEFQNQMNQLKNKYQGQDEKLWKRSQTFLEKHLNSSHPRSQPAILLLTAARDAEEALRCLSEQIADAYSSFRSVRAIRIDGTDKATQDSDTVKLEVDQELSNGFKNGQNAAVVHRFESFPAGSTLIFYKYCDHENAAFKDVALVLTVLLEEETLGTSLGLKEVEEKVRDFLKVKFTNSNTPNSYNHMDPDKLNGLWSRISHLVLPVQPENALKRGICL
Test [10] addresses Alpha-bungarotoxin (Bungarus multicinctus) (UniProt P60615). Nature of the test: compounds binding labelled alpha-BTX control protein – biochemical, small-molecule microarray, Alexa647 label, 635/667 nm fluorescence, artefact control for SMM control protein annotation, profiling panel (AID 1117). As to conditions: alpha-BTX-A647 binding fluorescence, higher = more signal.
The target in a further test is Albumin (Bos taurus) (UniProt P02769). Nature of the test: compounds binding labelled BSA control protein – biochemical, small-molecule microarray, Alexa647 label, 635/667 nm fluorescence, artefact control for SMM control protein annotation, profiling panel (AID 1118).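 Also: score merges 667 nm emission intensity and signal-to-noise per printed compound spot.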 As to conditions: BSA-A647 binding, fluorescence 635 nm, higher = more signal.
Albumin (Bos taurus), sequence (P02769 whole entry, looked up): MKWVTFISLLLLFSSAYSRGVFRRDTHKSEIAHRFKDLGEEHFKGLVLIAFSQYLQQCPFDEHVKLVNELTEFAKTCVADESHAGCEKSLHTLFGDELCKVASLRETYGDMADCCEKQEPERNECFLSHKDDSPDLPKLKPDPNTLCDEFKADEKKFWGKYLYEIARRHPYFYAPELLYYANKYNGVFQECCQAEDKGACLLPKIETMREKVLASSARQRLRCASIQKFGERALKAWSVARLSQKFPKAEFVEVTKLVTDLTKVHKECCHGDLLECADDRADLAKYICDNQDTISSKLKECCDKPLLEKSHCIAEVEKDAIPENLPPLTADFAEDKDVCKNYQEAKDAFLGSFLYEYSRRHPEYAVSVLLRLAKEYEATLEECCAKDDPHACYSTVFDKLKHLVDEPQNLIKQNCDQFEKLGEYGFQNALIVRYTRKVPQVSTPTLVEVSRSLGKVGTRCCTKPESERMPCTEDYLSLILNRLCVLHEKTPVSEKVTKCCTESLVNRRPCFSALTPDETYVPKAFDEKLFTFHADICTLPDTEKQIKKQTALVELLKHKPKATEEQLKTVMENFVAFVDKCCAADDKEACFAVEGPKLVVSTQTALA
Test [11] can be described thus: probe aXIP binding to arrayed compounds – biochemical, NeuroSMM set, 635/667 nm fluorescence, primary screen (AID 1119).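 Also: probe is the protein aXip251-270 applied at 1 µg/mL to compound-printed slides; binding of probe to printed compounds measured as 667 nm fluorescence plus signal to noise.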 The conditions noted are these: small-molecule microarray, higher = more signal, called active from +8 up or from −8 down.
A short description of test [12]: probe aNOTCH3 binding on compound microarray – biochemical, small-molecule microarray, 635/667 nm fluorescence, primary screen (AID 1120).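 Also: probe is a biotin-tagged antibody raised against NOTCH3 rather than NOTCH3 protein; score merges spot fluorescence near 667 nm with spot signal to noise.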 As to conditions: higher = more signal.
Test [13] in a line: probe aNOTCH2 binding on compound microarray – biochemical, small-molecule microarray, 635/667 nm fluorescence, primary screen (AID 1121).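 Also: score merges feature fluorescence read at 667 nm with its signal to noise.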 The conditions noted are these: higher = more signal.
In test [14] the target is Carbonic anhydrase 2 (Homo sapiens) (UniProt P00918). Nature of the test: compounds binding carbonic anhydrase 2 – biochemical, small-molecule microarray, Alexa647-labelled CAII, profiling panel (AID 1122). The conditions noted are these: CAII-A647 binding fluorescence, higher = more signal.
The nature of test [15]: COS7 lysate on small-molecule microarray, probe aHis, 635 nm (AID 1123).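 Also: z-score combines 667nm fluorescence intensity with signal-to-noise per printed compound spot.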 As to conditions: COS7 cell lysate, fluorescence, higher = more signal.
Test [16] is described as follows: probe aLAP1 signal on lysate-treated microarray – cell lysate, small-molecule microarray, COS7 lysate, primary screen (AID 1124).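 Also: lysate comes from COS7 cells expressing LAP1 and is applied at 0.3 µg/mL; score merges spot fluorescence near 667 nm with signal-to-noise over triplicate slides.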 As to conditions: probe aLAP1, fluorescence, higher = more signal.
Another test relates to Sam68 (KHDRBS1). Nature of the test: compounds binding KHDRBS1 protein – biochemical, small-molecule microarray, 635 nm fluorescence, primary screen (AID 1125).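 Also: score merges 667 nm channel intensity with signal to noise over triplicate slides.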 The conditions noted are these: higher = more signal.
For test [17], the system named is Chordin-like protein 2 (CHRDL2). Nature of the test: compounds binding chordin-like 2 – biochemical, small-molecule microarray, 635 nm fluorescence, primary screen (AID 1126).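 Also: printed compound slides probed with Chrdl2 protein at 4 µg/mL for 1 h at 4 C; score merges 667 nm emission intensity with signal to noise over three replicate slides.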 As to conditions: fluorescence 635 nm, higher = more signal.
Test [18] concerns the target Concanavalin-A (Canavalia ensiformis) (UniProt P02866). Nature of the test: compounds binding concanavalin A lectin – biochemical, small-molecule microarray, Alexa647 label, 635 nm, artefact control for SMM control protein annotation, primary screen (AID 1127).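 Also: z combines 667 nm emission intensity with signal-to-noise across three replicate slides.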 The conditions noted are these: ConA-A647 binding fluorescence, higher = more signal.

Active and inactive are the calls of the source.

Alpha-bungarotoxin (Bungarus multicinctus), sequence (P60615 whole entry, looked up): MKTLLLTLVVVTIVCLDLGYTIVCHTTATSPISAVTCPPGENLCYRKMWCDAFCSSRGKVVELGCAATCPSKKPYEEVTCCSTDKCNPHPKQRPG
Concanavalin-A (Canavalia ensiformis), sequence (P02866 whole entry, looked up): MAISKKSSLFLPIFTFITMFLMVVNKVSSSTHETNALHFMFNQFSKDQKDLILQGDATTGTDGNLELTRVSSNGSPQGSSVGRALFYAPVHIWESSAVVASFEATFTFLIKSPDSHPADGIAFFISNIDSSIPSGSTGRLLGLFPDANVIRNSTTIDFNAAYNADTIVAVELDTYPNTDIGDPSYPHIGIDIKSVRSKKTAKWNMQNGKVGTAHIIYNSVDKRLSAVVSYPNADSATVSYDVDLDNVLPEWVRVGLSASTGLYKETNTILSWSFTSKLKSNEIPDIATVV

`CO[C@H]1O[C@H](CO)[C@@H](OC(=O)Nc2ccc(Br)cc2)[C@@H]2OC(=O)[C@H](Cc3cccc(Br)c3)C/C=C/C[C@@H](Cc3cccc(Br)c3)C(=O)O[C@@H]12`: the composite z-score in test [1] was -0.852; in test [3] it was -0.402; in test [4] it was 0.404; in test [5], 0.609; in test [6], -0.12; in [7], -0.221. Also, the composite z-score is -0.1 in [8]; -0.284 in [9]; 0.386 in [10]; 0.0911 in the test with Albumin (Bos taurus); -0.0622 in [12]; -0.129 in test [13]. Besides, the composite z-score is 0.275 in test [14]; 0.112 in test [15]; -0.0838 in test [16]; -0.975 in the test on Sam68 (KHDRBS1); 0.0113 in [17]; 0.365 in test [18]. In test [2], this compound displayed a z-score of -3.26. For the same compound, the composite Z-score in test [11] is 0.106 (inactive).

For `C=CC[C@@]1(C(=O)N2CCCCC2)N=C(c2ccc(OCCCO)cc2)O[C@@H]1c1ccccc1N=[N+]=[N-]`, the composite z-score in test [1] was found to be 1.46; in test [3] it was 0.227; in test [4] it was 1.27; in [5], 0.613; in [6], 0.0472; in test [7] it was 0.214. For the same compound, the composite z-score in test [8] is 1.54; in test [9] it was 1.05; in test [10] it was 2.11; with Albumin (Bos taurus), 0.82; in test [12] it was 0.185; in test [13], 0.0497. Besides, the composite z-score in [14] is 0.443; in test [15] it was 2.41; in test [16], -0.0724; in the test with Sam68 (KHDRBS1), 1.29; in [17], -0.294; in [18], 1.04. In addition, in [2], the z-score is -1.62. In test [11], the composite Z-score is -0.797 (inactive).

As to `C=CC[C@]1(C(N)=O)COC(c2ccc(OCCCO)cc2)=N1`, the composite z-score in test [1] is -0.287; in [3] it was 0.237; in test [4], -0.257; in test [5], -0.296; in test [6], -0.0899; in test [7], -0.0793. The composite z-score in test [8] was 0.0519; in [9], 0.837; in test [10] it was 1.37; with Albumin (Bos taurus), 0.102; in test [12] it was 0.0831; in test [13], -0.104. The composite z-score was 0.903 in [14]; 0.148 in [15]; -0.136 in test [16]; -0.133 with Sam68 (KHDRBS1); 0.0919 in test [17]; 0.817 in test [18]. The compound further yielded a z-score in test [2] of -0.243. Moreover, the composite Z-score in test [11] was 0.0767 (inactive).

For `C=C(CCCC)C(=O)CC[C@H](OC(=O)c1cccnc1)c1ccc(OCCO)cc1`, the composite z-score in test [1] was -0.574; in test [3], -0.327; in test [4] it was -0.556; in test [5], -0.736; in test [6], -0.0455; in [7] it was 0.296. Besides, the composite z-score is 0.406 in test [8]; 0.656 in [9]; 0.551 in test [10]; 0.0514 with Albumin (Bos taurus); -0.0076 in test [12]; -0.14 in test [13]. Besides, the composite z-score was 0.72 in test [14]; -0.0099 in test [15]; 0.022 in test [16]; 0.567 in the test with Sam68 (KHDRBS1); 0.191 in [17]; -0.421 in [18]. The compound also gave a z-score in test [2] of -3.61. Besides, the composite Z-score in [11] is 0.197 (inactive).

On to `CC(CO)N1C(=O)[C@@H]2C3C(=O)OCCC/C=C\[C@H]3OC23C=CCN(CCN2CCOCC2)C(=O)[C@@H]13` (stereo not given in full), for which the composite z-score in test [1] was -0.201; in test [3], -0.0109; in test [4] it was -0.514; in [5], -1.01; in test [6], -0.152; in test [7], 0.0048. Further, the composite z-score in test [8] was -0.272; in [9] it was -0.116; in test [10], 0.0654; with Albumin (Bos taurus) it was -0.424; in test [12], -0.21; in [13] it was -0.147. In addition, the composite z-score in test [14] is 0.366; in test [15], -0.463; in test [16] it was -0.277; with Sam68 (KHDRBS1), 0.191; in test [17], -0.0493; in test [18] it was 0.272. For the same compound, the z-score in [2] was -0.77. In addition, the composite Z-score in test [11] was 0.286 (inactive).
